Experimental findings from PMC8384837, “Expanding the binding specificity for RNA recognition by a PUF domain” are described below.

PUM1 PUF domain R3-FFS, sequence (Q14671 828-1176 C935F/R936F/Q939S): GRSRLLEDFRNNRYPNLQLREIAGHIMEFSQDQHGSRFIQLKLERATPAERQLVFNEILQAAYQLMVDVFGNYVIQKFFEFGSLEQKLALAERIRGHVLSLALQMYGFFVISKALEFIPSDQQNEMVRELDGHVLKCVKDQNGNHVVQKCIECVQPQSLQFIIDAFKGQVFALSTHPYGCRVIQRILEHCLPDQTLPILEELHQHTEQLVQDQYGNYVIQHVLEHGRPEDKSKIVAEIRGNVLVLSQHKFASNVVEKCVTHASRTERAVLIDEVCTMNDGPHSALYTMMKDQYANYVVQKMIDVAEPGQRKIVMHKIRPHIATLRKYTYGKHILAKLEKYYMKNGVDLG

This test addresses PUM1 PUF domain R3-FFS (Homo sapiens, UniProt Q14671 828-1176, C935F;R936F;Q939S). Nature of the test: yeast three-hybrid, YBZ-1, SC-Leu-His + 0.5 mM 3-AT, 4 days. Particulars: tags: N-Gal4 AD-HA kept; label: inside an RPR1-promoter hybrid RNA with tandem MS2 sites; ssRNA. Summed up: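 A centromeric plasmid in strain YBZ-1 co-expressed Pumilio-1 PUF domain libraries, randomized at the three base-contacting residues of each repeat, with matching RNA elements; the strain carries a LexA–MS2 coat fusion and a HIS3 reporter. After four days on SC-Leu (input) or SC-Leu-His + 0.5 mM 3-AT (selection), the repeat regions were PCR-amplified and Illumina-sequenced. The interaction score is the log change in variant frequency from input to selection, using log2 and a pseudocount of 1 where absent.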
As to “GGCUAGAACUAGUGGAUCCCCCGGCGCCCGGCGGCUCGAGCCCGGGUAAGUGUAAUUAGUCUGCAUGCCGCCGGGCGCCAUGCCUGCAGGUCGACUCUAGAAAACAUG”, the binding signal is 5.05 log2 enrichment (interaction score).

Consider “GGCUAGAACUAGUGGAUCCCCCGGCGCCCGGCGGCUCGAGCCCGGGUAAGUGUAAGUAGUCUGCAUGCCGCCGGGCGCCAUGCCUGCAGGUCGACUCUAGAAAACAUG”, for which the binding signal was 6.93 log2 enrichment (interaction score).

Regarding “GGCUAGAACUAGUGGAUCCCCCGGCGCCCGGCGGCUCGAGCCCGGGUAAGUGUAAAUAGUCUGCAUGCCGCCGGGCGCCAUGCCUGCAGGUCGACUCUAGAAAACAUG”, the binding signal is 3.99 log2 enrichment (interaction score).
